Reference: PubChem BioAssay (NCI)
This is part of a sample that, as a whole, favours compounds with a hit. Of some 79,000 tested, about 15% had one in any assay. Rule as the data show it: active = growth inhibition above about 70%; inactive = the rest.

Tests used:
[1] = NCI Yeast Anticancer Drug Screen. Data for the rad50 strain (AID 155);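 also: 0% = growth of vehicle-only cultures of the same strain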; details: S. cerevisiae rad50 strain growth inhibition; at 50.0 µM; active compounds read high
Summary of the method: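 Yeast carrying a defined DNA repair defect were exposed to test compounds, and growth was compared with vehicle-treated controls to give percent inhibition.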

[2] = NCI Yeast Anticancer Drug Screen. Data for the mec2-1 strain (AID 157); details: S. cerevisiae mec2-1 strain, at 50.0 µM, active compounds read high
Summary of the method: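 Test agents were screened against the mec2-1 yeast strain, with defined DNA repair or cell cycle alteration. Growth was scored as inhibition against vehicle-only controls.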

[3] = NCI Yeast Anticancer Drug Screen. Data for the sgs1 mgt1 strain (AID 161);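 also: 0% = growth of cultures given vehicle only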; details: S. cerevisiae sgs1 mgt1 strain, at 50.0 µM, active compounds read high
Summary of the method: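 Read-out: growth inhibition vs vehicle controls. Cells: mutant yeast strain deficient in DNA damage repair.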

[4] = NCI Yeast Anticancer Drug Screen. Data for the cln2 rad14 strain (AID 165);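 also: 0% = growth equal to vehicle treated cultures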; details: S. cerevisiae cln2 rad14 strain, at 50.0 µM, active compounds read high
Summary of the method: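 Growth of compound-exposed yeast (cln2 rad14 genotype) measured and expressed as inhibition relative to vehicle.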

[5] = NCI Yeast Anticancer Drug Screen. Data for the bub3 strain (AID 167); details: S. cerevisiae bub3 mutant strain, at 50.0 µM, active compounds read high
Summary of the method: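 Compounds were applied to a genetically altered yeast strain carrying a cell-cycle control defect. Growth inhibition was scored against vehicle-treated controls.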

[6] = NCI Yeast Anticancer Drug Screen. Data for the mlh1 rad18 strain (AID 175); details: S. cerevisiae mlh1 rad18 strain growth inhibition; at 50.0 µM; active compounds read high
Summary of the method: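 In this whole-cell yeast screen, a strain with altered DNA damage repair is challenged with compound, and its growth is measured against matched vehicle-treated controls.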

Measured: growth inhibition

COc1cc(C)oc(=O)c1
inactive: [1] -6.1% | [2] 6.15% | [3] -2.45% | [4] -16.6% | [5] 8.1% | [6] 3.3%

CC(=O)C(N=Nc1ccc(S(=O)(=O)NC2NCCC(C)N2)cc1)C(=O)Nc1ccccc1C (stereo unspecified)
inactive: [1] 55.1% | [2] 15.8% | [3] 48% | [4] 25.6% | [5] 0.7% | [6] 42.5%

CC(=O)OCC(OC(C)=O)C(OC1OC(COC(C)=O)C(OC(C)=O)C(OC(C)=O)C1OC(C)=O)C(OC(C)=O)C(C=O)OC(C)=O (stereo unspecified)
inactive: [1] -0.2% | [2] 10.8% | [3] 9.75% | [4] -5.75% | [5] -3.8% | [6] -7.95%

c1cc(CNCCN2CCNCC2)ccn1
inactive: [1] 7.45% | [2] -34.2% | [3] -3.7% | [4] -1.9% | [5] -48.9% | [6] 16.8%

CCCCCC(=O)OCCOC
inactive: [1] -3.4% | [2] -15.2% | [3] -8.45% | [4] -46% | [5] -38.1% | [6] -13.7%

NC(=O)NC(=O)Cc1ccc([N+](=O)[O-])cc1
inactive: [1] 5.1% | [2] 0.1% | [3] 5.1% | [4] -5.15% | [5] 6.25% | [6] -0.35%

N#Cc1cc2c(cc1C#N)/C(=N\c1cccc(N)n1)N=C2Nc1cccc(N)n1
inactive: [1] 6.1% | [2] 19.1% | [3] 0.2% | [4] 1.25% | [5] 5.8% | [6] 22%

CC1(C)S[C@H](c2ccccc2C(=O)O)N[C@@H]1CC(=O)O
inactive: [1] -35.3% | [2] -6.9% | [3] -49.5% | [4] -21.7% | [5] -26.5% | [6] -31.4%

CCCCCCCC(=O)N(CC)CC
inactive: [1] 13.5% | [2] -4.05% | [3] 25.4% | [4] -17.1% | [5] 1.6% | [6] 8.75%

CC(C)(C)SCC(=O)O
inactive: [1] -21.6% | [2] -19.6% | [3] -24.8% | [4] 19.5% | [5] 6.75% | [6] 1.55%

Cc1c(-c2ccccc2)cc(O)c2nc3ccccc3n12
inactive: [1] -31.2% | [2] 6.45% | [3] -16.6% | [4] 2.45% | [5] 11.9% | [6] -36.9%

COc1cc(N=Nc2ccc(S(=O)(=O)O)cc2)ccc1N=Nc1ccc2c(S(=O)(=O)O)cccc2c1O
inactive: [1] 15% | [2] -8.05% | [3] 14.3% | [4] 11.4% | [5] 5.8% | [6] 2.15%

CCOC(COc1ccc2ccccc2c1)OCC
inactive: [1] -18.6% | [2] 0.5% | [3] 0.55% | [4] -55.7% | [5] 6.9% | [6] -10.1%

COC(=O)C1=CO[C@@H](O)[C@@H]2C(C)OC(=O)C[C@H]12 (stereo partly specified)
inactive: [1] -8.5% | [2] -28.3% | [3] -6.9% | [4] 3.2% | [5] -10.8% | [6] -15.2%

C(=C\c1ccc(-c2ccccc2)cc1)/c1ccc(-c2ccccc2)cc1
inactive: [1] -16.2% | [2] -19.9% | [3] 4.4% | [4] -5.3% | [5] -16.7% | [6] -16.4%

O=c1oc2ccccc2cc1-n1nnc2cc([N+](=O)[O-])ccc21
inactive: [1] 39% | [2] 24.1% | [3] 25.8% | [4] -25.6% | [5] 12.8% | [6] 26.8%

CC(O)CN1CCN(CN(CC(C)O)CC(C)O)CC1 (stereo unspecified)
inactive: [1] 0.55% | [2] 7.25% | [3] 10.7% | [4] -2.65% | [5] 9% | [6] -16.4%

Cc1ccc(S(=O)C(C)C(Cl)c2ccccc2)cc1 (stereo unspecified)
inactive: [1] -3.6% | [2] 0.2% | [3] 5.6% | [4] 16.9% | [5] 11.7% | [6] 6.9%

O=C(CCCC(=O)NNC(=O)Nc1cccc(Cl)c1)NNC(=O)Nc1cccc(Cl)c1
inactive: [1] -13.2% | [2] -2.2% | [3] -10.9% | [4] -12.9% | [5] -1.7% | [6] -10.6%

Cc1ccccc1NC(=O)C(C)C
inactive: [1] 28.8% | [2] -5.7% | [3] 4.35% | [4] 11.3% | [5] 15.2% | [6] 7.2%

Cc1cc(Cl)ccc1NC(=O)/C(=N\NC(C)(C)C)C(C#N)c1nc(-c2ccc([N+](=O)[O-])cc2)cs1 (stereo unspecified)
inactive: [1] 23.8% | [2] 8.95% | [3] 3.85% | [4] 25.7% | [5] 4.25% | [6] -10.8%

CC(=O)OC1CC(C(C)C)CCC1C (stereo unspecified)
inactive: [1] 18.1% | [2] 12.8% | [3] 6.3% | [4] 4.95% | [5] -8.55% | [6] 11.7%

Cc1ccc(NC(=O)Oc2ccc(F)cc2)cc1NC(=O)Oc1ccc(F)cc1
inactive: [1] 25.9% | [2] 13.3% | [3] 15.3% | [4] 15.2% | [5] -4.95% | [6] 33.6%

COC(=O)C1(C)CCCC2(C)C1CCC13OC(=O)C(C(C)C)(CC21)C3O (stereo unspecified)
inactive: [1] -3.6% | [2] -28.3% | [3] -10.8% | [4] -33.7% | [5] -1.45% | [6] -28.8%

CCc1ccc[n+](-c2ccncc2CC)c1
inactive: [1] -7.9% | [2] -9.55% | [3] -9.15% | [4] -12.9% | [5] 2.8% | [6] -9.8%

CCOC(=O)C(=O)/C(=C/N1CCNC1=S)C(=O)OCC
inactive: [1] -28.6% | [2] -9.05% | [3] -26.8% | [4] 32.4% | [5] -4.35% | [6] -25.9%

O=C(CCl)N1C(=O)NC(c2ccc(Cl)cc2)(c2ccc(Cl)cc2)C1=O
inactive: [1] 6.9% | [2] 12% | [3] 8.9% | [4] -4.8% | [5] -29% | [6] -3.9%

CC(=O)NCC1(c2ccccc2)CCN(CC2COc3ccccc3O2)CC1 (stereo unspecified)
inactive: [1] -15.3% | [2] -16.4% | [3] -15.2% | [4] 16% | [5] 17.1% | [6] 9.45%

O=C1c2ccccc2CN(C(=Nc2ccccc2)Nc2ccccc2)c2ccccc21
inactive: [1] 15.1% | [2] 2.95% | [3] -0.55% | [4] -25.7% | [5] -0.7% | [6] 14.9%

O=C1CSC2=NC3=C(COC/C3=C\c3ccc(F)cc3)C(c3ccc(F)cc3)N12 (stereo unspecified)
inactive: [1] 16.6% | [2] 28.3% | [3] 41.9% | [4] 21.2% | [5] 30.1% | [6] 31.2%

CN(Cc1c(O)ccc2ccccc12)Cc1c[nH]c2ccccc12
inactive: [1] 20.4% | [2] -13.8% | [3] 0.5% | [4] -46.5% | [5] 6.9% | [6] 13.4%

CC(C)=C1C(=O)C[C@]2(C)C/C=C(\C)CC/C=C(\C)CC[C@@H]12
inactive: [1] 39.5% | [2] 40.9% | [3] 62.5% | [4] 46.2% | [5] 58.9% | [6] 38.8%

COc1ccc(NC(=O)C2C(=O)N(c3ccc(OC)cc3)C(=O)/C2=N\NC(N)=O)cc1 (stereo unspecified)
inactive: [1] -8.9% | [2] -24.9% | [3] -48% | [4] 11.1% | [5] -9.6% | [6] -18.2%

O=C(/C=C/c1ccccc1Cl)c1ccc(Cl)c(Cl)c1
inactive: [1] 28.7% | [2] 0.2% | [3] 2.1% | [4] 12% | [5] 15.4% | [6] 29.4%

CC1CCCCN1C(CC(=O)c1ccccc1)C(=O)c1ccccc1 (stereo unspecified)
inactive: [1] 21.4% | [2] 24.1% | [3] 8.55% | [4] 17.1% | [5] 18.4% | [6] 38.7%

COc1ccc(NC(=O)CSc2cc(Cl)ccc2Cl)cc1
inactive: [1] 10.7% | [2] 7.15% | [3] 32.1% | [4] 18.9% | [5] 21.6% | [6] 27.9%

O=Cc1ccc(C(=O)O)cc1
inactive: [1] -1.35% | [2] -14.6% | [3] 0.25% | [4] -13.2% | [5] -12.8% | [6] -9.6%

CCCCC(=O)CCCCCCCCC(=O)CCCC
inactive: [1] 0.7% | [2] -8.65% | [3] -19.8% | [4] -31.2% | [5] -4% | [6] -19.8%

CC(NC(=O)C(OC(=O)C(C)NC(=O)OC(C)(C)C)C(C)C)C(=O)OC(C(=O)O)C(C)C (stereo unspecified)
inactive: [1] -24.2% | [2] 10.3% | [3] -5.75% | [4] -1.1% | [5] 2.1% | [6] -7.15%

CC(=O)OCc1nc2ncnc(N)c2[nH]1
inactive: [1] 0.5% | [2] -5.65% | [3] -11.4% | [4] -52.4% | [5] -3.4% | [6] -4.9%

O=C(O)CCNc1cccs1
inactive: [1] -19.6% | [2] -1.75% | [3] -26.5% | [4] -63.8% | [5] -4.85% | [6] -19.9%
